TDP1 block – inhibitors of human tyrosyl-DNA phosphodiesterase TDP1; Q9NUW8; 350,000 compounds, 0.28% hits; recombinant TDP1, AlphaScreen DNA substrate cleavage; Potency, µM (doses to about 130 µM), for the others: top-dose activity change, negative = inhibition, usual class: inhibitors; also: % is scaled to controls: 0 for no effect and ±100 for the full control effect; nearly all actives have a fitted effect of over 40% in size
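Enzyme-compound mixtures sat 15 min at room temperature, followed by a 5 min reaction with 15 nM final substrate and 10 min with AlphaScreen beads. Recombinant human Tdp1 was used at 1 nM final.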
ClpP mod – qHTS Assay for Activators of ClpP. Potency, µM (series often up to 57.5 µM), without a hit: at the top dose activity change, negative = active. purified B. subtilis ClpP, FRET peptide cleavage, 20 min. ATP-dependent Clp protease proteolytic subunit (Bacillus subtilis (strain 168)), P80244. 340,000 compounds, 1.9% hits. AID 651965, 2013; active = well fitted falling curve with a large enough effect; inconclusive = small, poorly fitted or top-dose-only effect; inactive = no such curve, though single readings can be large or run the other way; also: the source files actives as falling curves though it sought activators and does not explain the sign; nearly all actives have a fitted effect of over 65% in size
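Purified B. subtilis ClpP, 10 microg/mL final in Tris/HCl pH8 with KCl, BSA, glycerol and Tween-20, cleaved an Abz/nitrotyrosine-quenched decapeptide. Fluorescence (ex 320, em 430) was read at 0 and 20 min at room temperature. Delta was normalized to 5.8 microM ADEP and DMSO/no-enzyme controls.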
Rango release inh – prevents RanGTP from dissociating the Rango-importin beta complex; 340,000 compounds, 0.071% hits; Biochemical FRET Rango-importin beta, RanGTP-induced dissociation; O95149+P62826; Potency, µM (series often up to 46.1 µM), for inactives: at the top dose activity change, negative = inhibition; calls by dose curve; also: % of control where 0% means no effect; nearly all actives have a fitted effect of over 45% in size
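Compounds sat 5 min at room temperature with 0.1 uM Rango biosensor plus 0.25 uM importin beta, then FRET pre-read. RanGTP-RCC1 (0.6 uM Ran, 2mM GTP, 0.2 uM RCC1) added for 45 min, and the CFP/YFP post-read measured blocked complex dissociation.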
TSG101-PTAP inh – blocks PTAP/TSG101 interaction to inhibit HIV-1 budding. Fluorescence polarization, FITC-PTAP peptide / Tsg101 binding. Potency, µM (series often up to 115 µM), without a hit: at the top dose activity change, negative = inhibition, actives largely listed as inhibitors. 340,000 tested, under 10 active. AID 493005; active = well fitted inhibition curve with a large enough effect in the main read-out, with a control signal flat, not every such curve was filed as active; inconclusive = small, poorly fitted or top-dose-only effect, or effect the other way, or a change in a side signal; inactive = no such curve, though single readings can be large or run the other way; also: % of control where 0% means no effect
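Compounds were pin-transferred onto Tsg101 binding domain (10 uM final) in HEPES pH 7.5 buffer, then FITC-PTAP peptide was added at 50 nM final. After 20 min at RT, polarization reported peptide displacement across a qHTS concentration series.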
12-LOX inh – blocks human arachidonate 12S-lipoxygenase. Potency, µM (series often up to 108 µM), without a hit: at the top dose activity change, negative = inhibition, usual class: inhibitors. purified 12hLO, xylenol orange hydroperoxide absorbance. 580,000 compounds, 1.1% hits. AID 1671190. P18054; also: % is scaled to controls: 0 for no effect and ±100 for the full control effect
Target sequence (P18054 whole entry, looked up): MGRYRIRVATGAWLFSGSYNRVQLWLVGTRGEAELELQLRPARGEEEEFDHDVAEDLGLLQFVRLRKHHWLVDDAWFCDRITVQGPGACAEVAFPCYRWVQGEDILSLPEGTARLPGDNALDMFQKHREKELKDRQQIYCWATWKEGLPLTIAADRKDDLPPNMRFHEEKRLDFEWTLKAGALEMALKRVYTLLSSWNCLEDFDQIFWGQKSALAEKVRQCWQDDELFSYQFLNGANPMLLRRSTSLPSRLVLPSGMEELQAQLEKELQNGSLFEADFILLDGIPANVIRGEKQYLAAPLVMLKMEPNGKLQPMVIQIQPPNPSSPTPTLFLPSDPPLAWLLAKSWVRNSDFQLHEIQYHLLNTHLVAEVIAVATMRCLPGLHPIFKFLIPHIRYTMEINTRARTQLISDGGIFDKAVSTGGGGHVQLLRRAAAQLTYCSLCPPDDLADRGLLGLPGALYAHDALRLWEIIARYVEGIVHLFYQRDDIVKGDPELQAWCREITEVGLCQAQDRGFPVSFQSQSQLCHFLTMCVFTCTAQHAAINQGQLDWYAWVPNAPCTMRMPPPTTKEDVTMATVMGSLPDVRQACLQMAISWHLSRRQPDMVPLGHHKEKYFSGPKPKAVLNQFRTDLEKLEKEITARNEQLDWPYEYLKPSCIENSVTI
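Purified human 12hLO at 150 nM in 25 mM Hepes, 0.01% Triton X-100, pH 7.0, preincubated 15 min at room temperature with compound. Reaction started with 40 uM arachidonic acid, 30 min at room temperature. Hydroperoxide measured by Fe-xylenol orange, 573/405 nm absorbance ratio.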
Rango complex inh – Rango-importin beta binding inhibition. Q14974. Rango CFP/YFP FRET sensor + importin beta, 45 min. Potency, µM (titrated, usually from 92.2 µM), without a hit: at the highest dose inhibition of complex formation. 340,000 compounds, 0.031% hits. AID 540263; calls by dose curve;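 also: 0% = DMSO wells and 100% = buffer wells lacking importin beta; nearly all actives have a fitted effect of over 15% in size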
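FRET biosensor (snurportin 1 IBB flanked by EYFP and cerulean), 50 nM, with compound 5 min, then 0.125 microM importin beta in PBS, 1 mM DTT, 0.02% Tween-20, 0.1% BSA. CFP/YFP ratio read after 45 min at room temperature; pre-read flags interference.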
* marks the source's active call; other numbers are inactive results; ? = inconclusive; nt = no result shown; ! = a repeat was not active; [ ] = dose if it differs, or a comment. Most compounds without a hit are left out; they make up all but 2.4% or so of the library. Unless noted, calls follow the shape of the dose curve; as a rule, active = well fitted curve in the direction sought with a large enough effect; inconclusive = small, poorly fitted or top-dose-only effect, or another doubt; inactive = no such curve, though single readings can be large; an effect the other way counts as inactive or inconclusive. Potency is read from the fitted curve at half-maximal effect.

SMILES | TDP1 block | ClpP mod | Rango release inh | TSG101-PTAP inh | 12-LOX inh | Rango complex inh
COCc1ncc2c(n1)CCCN(CC(=O)NCc1cccc(F)c1)C2=O | nt | nt | nt | nt | 28.9% | nt
C=CCNC(=O)N[C@H]1C[C@@H](C(=O)N[C@H](Cc2ccccc2)C(N)=O)N(C(=O)CSC)C1 | nt | nt | nt | nt | 2.7% | nt
O=C(OCC12CC3CC(CC(C3)C1)C2)c1cc([N+](=O)[O-])cc([N+](=O)[O-])c1 | nt | nt | nt | nt | 9.0% | nt
CC(OC(=O)c1cc(-c2ccco2)nc2ccccc12)C(=O)NC(=O)NC(C)(C)C (stereo unspecified) | nt | nt | nt | nt | 8.91µM* | nt
CCCc1cc2c(O)ccc(O)c2c(=O)o1 | nt | nt | nt | nt | 35.5µM* | nt
Cc1cc(SCC(=O)Nc2ccc(F)cc2)nc2ccccc12 | nt | nt | nt | nt | 27.1% | nt
COc1ccc(CC(=O)Nc2ccc3c(C)cc(=O)oc3c2)cc1OC | nt | -8.5% | 21.3% | -1.5% | 9.0% | -4.7%
CC(/C=N/n1c(-c2cccnc2)n[nH]c1=S)=C\c1ccco1 | nt | -3.0% | -14.1% | -3.9% | ? | ?
c1ccc(-n2nnnc2SCc2cn3cccnc3n2)cc1 | 0.0% | 25.1µM* | -19.1% | -2.5% | 9.5% | 2.4%
O=C(OCCC12CC3CC(CC(C3)C1)C2)c1ccc(NCc2cc(O)ccc2O)cc1 | nt | -7.2% | -14.5% | 2.2% | 5.62µM* | 1.7%
COc1ccc(C(=O)N2CCCC(c3nc(-c4ccc(OC)c(OC)c4)no3)C2)c(OC)c1 (stereo unspecified) | 1.0% | 28.2µM* | -2.5% | -4.2% | 16.9% | -1.0%
CC1(C)CC(=O)c2cc(OCC(=O)NCc3cccnc3)ccc2O1 | -2.0% | 25.1µM* | -18.5% | -4.1% | 4.5% | -1.3%
CC(C)(C)c1nnc(NC(=O)CS(=O)(=O)Cc2ccccc2)s1 | 0.0% | nt | -7.9% | -1.4% | 39.8µM*! | 0.9%
CCOC(=O)Cc1cc(=O)n2[nH]c(-c3ccccc3)cc2n1 | 3.2% | 28.2µM* | 26.0% | -3.1% | 6.6% | -0.2%
COc1cc(NC(=S)N[C@H]2CO[C@H]3[C@@H]2OC[C@H]3OC(=O)Nc2ccccc2)cc(OC)c1 | nt | nt | nt | nt | -15.7% | nt
O=C(NCCn1ccn2nc(-c3ccc(F)cc3)cc2c1=O)c1c(F)cccc1Cl | nt | nt | nt | nt | -1.9% | nt
O=c1c2nc(-c3ccoc3)ccc2ncn1Cc1ccccc1 | nt | nt | nt | nt | 41.6%[176 µM] | nt
O=C(N/N=C/c1cccnc1)c1cccc(N2CCCC2=O)c1 | 0.0% | nt | 10.4% | -0.8% | 189.0% | 9.5%
NC(=O)c1cccc(-c2ccnc3c2CC(C(=O)NCCc2ccccc2)O3)c1 (stereo unspecified) | nt | -6.6% | nt | nt | ? | nt
Nc1cn(C2OC(CO)C(O)C2O)c(=O)[nH]c1=O (stereo unspecified) | 56.2µM* | -0.7% | -19.3% | -0.9% | 201.8% | -0.4%
CCN(CC)c1ccc(NS(=O)(=O)c2cc3[nH]c(=O)c(=O)[nH]c3cc2C)c(C)c1 | -8.7% | -3.2% | nt | nt | 44.7µM* | nt
C=COC(=O)CSc1nc(-c2cccs2)ccc1C#N | nt | 28.2µM* | ? | -4.5% | 10.9% | ?
COC(=O)c1cc(C)c(C)cc1NC1OC(CO)C(O)C1O (stereo unspecified) | nt | 3.55µM* | -2.7% | -6.9% | ? | 1.9%
CC(C)CCn1c(N2CCN(c3ccccc3)CC2)nc2c1c(=O)[nH]c(=O)n2C | nt | nt | nt | nt | 13.6% | nt
COC(=O)C1=C(C)NC2=C(C(=O)CC(C)(C)C2)C1c1ccsc1 (stereo unspecified) | -1.1% | 28.2µM* | -23.5% | -0.8% | 0.0% | ?
O=C(O)C/C(=C/c1ccc(Br)cc1)c1nc2ccccc2s1 | nt | nt | nt | nt | 31.6µM* | nt
Cc1cccc(S(=O)(=O)c2c(N)n(/N=C/c3ccccc3)c3nc4ccccc4nc23)c1 | 0.5% | ? | 0.3% | 0.3% | 0.0% | -1.3%
